{"source": "PubChem BioAssay (NCI)", "note": "Compounds without any hit were thinned out: in the full panel of roughly 83,000, 20% have a hit.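 Percent growth is the endpoint: 0 to 100 indicates growth inhibition (40 means 60% inhibition), 0 means no net growth, and negative values indicate cell death.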 Unmarked numbers belong to inactive results. Calls of active or inactive are those of the source. Rule for the calls: active = growth percent below 10; inactive = the rest.", "data": [{"test_system": "MDA-MB-468 breast", "test": "NCI-60 one-dose screen, 48 h (100 = growth as untreated, 0 = no growth, -100 = all killed)", "settings": "10 µM unless noted", "values": [{"compound": "O=C(Nc1ccc(F)cc1)c1cc2cc(Nc3nc(-c4ccccc4)nc4ccccc34)ccc2oc1=O", "growth": "111%"}, {"compound": "O=C(O)c1cn(C2CC2)c2cc(N3CCN(C(=O)CN4C(=O)CSC4=O)CC3)c(F)cc2c1=O", "growth": "96.4%"}, {"compound": "O=C(O)c1ccc(-n2c(=O)c3ccccc3c3ccccc3c2=O)cc1", "growth": "105%"}, {"compound": "CSc1ccc(/C(=N/N=C(N)N)c2ccc(Cl)cc2)cc1", "growth": "-36.1% (active)"}, {"compound": "CC(C)CCN(CCCNc1c2c(nc3cc(Cl)ccc13)CCCC2)CCC(C)C", "growth": "22.6%"}, {"compound": "O=C1c2ccccc2-c2nnc(-c3ccc(Br)cc3)cc21", "growth": "20.3%"}, {"compound": "S=C1SCN(Cc2ccccc2)CN1Cc1ccco1", "growth": "31.9%"}, {"compound": "O=[P@@]1(c2ccccc2)O[C@H](COCc2ccccc2)[C@@H](OCc2ccccc2)[C@H](OCc2ccccc2)[C@H]1O", "growth": "21.3%"}, {"compound": "Cc1cc(C2(c3ccc(O)c(C)c3)OS(=O)(=O)c3ccccc32)ccc1O", "growth": "98.9%"}, {"compound": "c1nc(N2CCOCC2)c2[nH]ccc2n1", "growth": "108%"}, {"compound": "CCC(C)[C@H](NC(C)=O)C(=O)N[C@@H](CCCNC(=N)N)C(=O)N[C@@H](CCCCN)C(=O)N[C@@H](CC1CCC(O)CC1)C(=O)NC(C(=O)N[C@@H](CCSC)C(=O)N[C@@H](CCCNC(=N)N)C(=O)N[C@@]1(C)CCC/C=C\\CCC[C@@](C)(C(=O)NC(C(=O)N[C@@H](CCC(=O)O)C(=O)N[C@@H](CC(C)C)C(=O)N[C@H](C(=O)N[C@@H](CCC(=O)O)C(N)=O)C(C)C)[C@@H](C)O)NC(=O)[C@H](CCC(N)=O)NC(=O)[C@H](CC(C)C)NC(=O)[C@H](CC(C)C)NC1=O)[C@@H](C)O", "note": "(stereo not given in full)", "growth": "99.7%"}, {"compound": "CC(C)OC(=O)Nc1cc(F)c(F)cc1F", "growth": "84%"}, {"compound": "COc1cccc(Nc2nc(SC)nc(-c3cccc([N+](=O)[O-])c3)c2C#N)c1", "growth": "81.2%"}, {"compound": "CC(=O)Oc1csc(N(C(C)=O)c2cccc(C(F)(F)F)c2)n1", "growth": "92.1%"}, {"compound": "N#CC1=C(N)Oc2c(sc3c(Br)cccc23)C1c1ccc(Br)cc1", "note": "(stereo not given)", "growth": "12.1%"}, {"compound": "COc1ccc(OCC(CO)N2CCN(c3ccccc3)CC2)cc1", "note": "(stereo not given)", "growth": "99.6%"}, {"compound": "COc1ccc(C2SC(C)C(=O)N2CCc2cccs2)cc1OC", "note": "(stereo not given)", "growth": "48.1%"}, {"compound": "O=[N+]([O-])c1ccc(-c2nc(Cl)c3c(n2)CCCC3)o1", "growth": "54.1%"}, {"compound": "COCCOCCOCc1n(Cc2ccc3ccccc3n2)c2ccccc2[n+]1Cc1ccc2ccccc2n1", "growth": "-17.4% (active)"}, {"compound": "CN(C)c1ccc(/C=C\\N=Nc2ccc(Br)cc2)cc1", "growth": "106%"}, {"compound": "COc1ccc(C2NC3=C(CCCC3)C(C#N)(C#N)C2(C#N)C#N)cc1", "note": "(stereo not given)", "growth": "58%"}, {"compound": "OCc1ccccc1F", "growth": "72.9%"}, {"compound": "Cc1c(F)cccc1NC(=O)c1sc2nc3c(cc2c1N)CCCCC3", "growth": "14.8%"}, {"compound": "COC(=O)c1nc(-c2ccc(C)cc2)oc1S(=O)(=O)c1ccc(Cl)cc1", "growth": "101%"}, {"compound": "O=C1OC(c2ccccc2)=N/C1=C\\c1ccccc1", "growth": "92.4%"}, {"compound": "Cn1c(=O)c2[nH]c(CCCCC(=O)O)nc2n(C)c1=O", "growth": "121%"}, {"compound": "CC(=O)OCC(=O)[C@@]1(O)CC[C@H]2[C@@H]3CCC4=CC(=O)CC[C@]4(C)[C@@]3(F)[C@@H](O)C[C@@]21C", "growth": "121%"}, {"compound": "CN(C)c1ccc(Nc2cc(-c3cccc(OC(F)(F)F)c3)nc3ccc(N4CCCC4)cc23)cc1", "growth": "-48.1% (active)"}, {"compound": "COc1cc(OC)c(S(N)(=O)=O)cc1C(=O)/C=C/c1ccc(Cl)cc1", "growth": "-57.8% (active)"}, {"compound": "COc1cc2ccnc(C=O)c2cc1OC", "growth": "82.5%"}, {"compound": "COc1cc(C(=O)/C=C/c2c(C)n([O-])c3ccc(C(F)(F)F)cc3[n+]2=O)cc(OC)c1OC", "growth": "36.8%"}, {"compound": "COc1cccc(NC(=O)c2sc3nc4c(cc3c2N)C(O)CCC4)c1", "note": "(stereo not given)", "growth": "48.6%"}, {"compound": "Cc1c(O)c(O)cc2c3c(oc12)CC(c1ccc2c(c1)OCO2)CC3=O", "note": "(stereo not given)", "growth": "93.2%"}, {"compound": "CCN(CC)CCCOc1ccc2c(c1)O/C(=C\\c1cccc(OC)c1)C2=O", "growth": "79.8%"}, {"compound": "NC(C(=O)O)C(O)c1ccc(OCc2ccccc2)c(OCc2ccccc2)c1", "note": "(stereo not given)", "growth": "104%"}, {"compound": "C=COC(=O)C(C)(C)C", "growth": "106%"}, {"compound": "CCN(CC)Cc1cc(Nc2ccnc3ccc(OC)cc23)ccc1O", "growth": "-3.96% (active)"}, {"compound": "COc1ccc(NCc2cn(-c3ccc(C(=O)O)cc3)nc2-c2ccc(C(=O)O)cc2)cc1C(F)(F)F", "growth": "98.6%"}, {"compound": "COc1ccc(C(=O)C2CC2c2ccc(Cl)cc2)cc1", "note": "(stereo not given)", "growth": "98.3%"}, {"compound": "CC(=O)c1c(/C=C/c2ccc(C)cc2)c2ccccc2[nH]c1=O", "growth": "110%"}]}]}
